# Data taken from PubChem BioAssay (NCI).
# “And” between values parts separate entries of the source, which are not always exact repeats. Equal values may be shown once. Compounds without any hit were thinned out: in the full panel of roughly 79,000, 15% have a hit. Where a structure was tested more than once in an assay, its records may differ in their call. The source made the active and inactive calls. No stated cut-off is given here; in the data, active means growth inhibition above about 70%; inactive means the rest.
# Experiment: NCI Yeast Anticancer Drug Screen. Data for the rad50 strain (AID 155);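 further: 0% = growth of vehicle-only cultures of the same strain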
# Details: S. cerevisiae rad50 strain growth inhibition; at 50.0 µM (retest, dose inferred, filed as 5.0); stronger effect = higher value
# Procedure, shortened: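 DNA repair mutant yeast, compound exposure, growth read-out; inhibition is taken relative to vehicle.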
row,Structure (SMILES),growth inhibition
1,O=C1/C(=C/c2ccccc2)CCCC1CN1CCCCC1 (configuration not stated),79% (active)
2,C#CCN(Cc1ccc2nc(N)[nH]c(=O)c2c1)c1ccc(C(=O)NC(CCC(=O)O)C(=O)O)cc1 (configuration not stated),67% (inactive) and 82% (active)
3,CCOC1(c2cccc([N+](=O)[O-])c2)c2ccccc2Oc2ccccc21,69% (inactive)
4,O=C(O)CNC(=S)Nc1ccccc1,82% (active)
5,N/C(=N/N=C/c1cc(Br)cc(Br)c1O)NO,99% (active)
6,C[Si](C)(C)/C=C/CCNC(C#N)c1ccccc1 (configuration not stated),99% (active)
7,CCCCCCCCCCCCCCCCOP(=O)(O)OCC(N)C(=O)O (configuration not stated),98% (active)
8,CC1=C(C(=O)NCc2ccccc2)C(c2ccccc2)C(C(=O)NCc2ccccc2)=C(C)N1,75% (active)
9,O=[N+]([O-])c1cc(S(=O)(=O)Nc2ccccc2)ccc1Nc1ccccc1,94% (active)
10,COc1cc2ccnc(-c3c4ccccc4c(N)c4c(OC)c(OC)ccc34)c2cc1OC,78% (active)
11,CCOC(=O)C(Br)C(Br)c1ccccc1Cl (configuration not stated),99% (active)
12,CCOC(=O)C1=C(C)NC(C)=C(C(=O)OCCNC(=O)c2ccc(N=[N+]=[N-])cc2)C1c1ccccc1C(F)(F)F (configuration not stated),18% (inactive)
13,Cc1cc(C)c(NC(=S)NC(=O)c2ccccc2)cc1C,-4% (inactive)
14,CNCCCNc1c2ccccc2nc2cccc([N+](=O)[O-])c12,95% (active)
15,COc1c(O)c(C=O)c(Br)c(C=O)c1O,97% (active)
16,Cc1c(C)c(C)c(CSC(=N)N)c(C)c1C,81% (active)
17,O=C(CSC(=S)N1CCCCC1)Nc1nc2c(s1)CCCC2,68% (inactive)
